# Source: PubChem BioAssay (National Center for Advancing Translational Sciences (NCATS))
# Abeta yeast res: qHTS for compounds that reverse cellular toxicity of Amyloid beta (A-beta) peptide in yeast: Primary Screen; yeast expressing A-beta42, growth rescue, OD600, 48 h; response scale: 0% DMSO, 100% iron-clioquinol control; Potency, µM (top dose mostly 46.1 µM), most hits filed as activators; hit rate 0.063% among 410,000; further: potency means the concentration at half of the fitted maximal effect; nearly all actives have a fitted effect of over 55% in size
#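 Growth rescue measured by 600 nm absorbance after 48 h yeast culture at 30 C with compound. Values normalized between DMSO and an equimolar ferric chloride plus clioquinol control.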
# TDP43 rescue: qHTS of TDP-43 Inhibitors | TDP-43 expressing yeast growth rescue, BacTiter-Glo, 24 h | Potency, µM (series often up to 46.1 µM), for the others: at the top dose growth rescue (activation), hits mostly activators | hit rate 1.8% among 410,000; further: potency means the concentration at half of the fitted maximal effect; % of control where 0% means no effect; nearly all actives have a fitted effect of over 50% in size
#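 Cell-based yeast growth screen: TDP-43 expression induced in galactose, inoculum OD600=0.02 after raffinose pregrowth to mid-log. Read-out BacTiter-Glo luminescence at 24 hr, 30 deg C; inhibition of toxicity seen as signal increase.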
# Mm-Cpn inhibitor: Inhibitors of TCP-1 ring complex (TRiC) of Methanococcus maripaludis (MmCpn): qHTS. Chaperonin Mm-Cpn (Methanococcus maripaludis). purified Mm-Cpn ATPase, ADP Transcreener TR-FRET. Potency, µM (series often up to 76.9 µM), inactives show at the top dose activity, negative = inhibition, hits mostly inhibitors. hit rate 0.031% among 330,000; further: potency means the concentration at half of the fitted maximal effect; on the % scale 0 is the no-effect control and ±100 the full control effect; nearly all actives have a fitted effect of over 80% in size
#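 Quantitative HTS used 25 nM Mm-CPN and 10 uM ATP in magnesium/KCl Tris buffer, pH 7.4, with 1 mM DTT. Hydrolysis ran 30 min at 37°C; ADP was read by HTRF.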
# aSyn rescue: qHTS of alpha-syn Inhibitors. Yeast expressing alpha-synuclein, growth rescue, BacTiter-Glo, 24 h. hit rate 0.14% among 370,000. Potency, µM (top dose mostly 46.1 µM), for the others: top-dose growth rescue (activation), hits mostly activators; further: potency means the concentration at half of the fitted maximal effect; % of control where 0% means no effect; nearly all actives have a fitted effect of over 65% in size
#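 Screening used galactose-induced yeast with toxic alpha-synuclein levels, exposed to compound for 24 hr at 30 deg C. Cell growth, read with BacTiter-Glo luminescence, gave the measured signal.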
# CCT chaperon mod: High-Throughput Screening for Modulators of Cytosolic Chaperonin Activity; purified chaperonin ATPase assay, HTRF ADP detection, 30 min; activity change, % (test concentration not listed), hits read low; hit rate 0.3% among 360,000; in the data active means activity change below about -30%; further: on the % scale 0 is the no-effect control and ±100 the full control effect
#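 ATPase activity: ADP formed was measured by HTRF Transcreener (665/615 nm ratio) after 30 min at 37 deg C with 10 uM ATP. Compounds screened at one 76 uM concentration against 40 or 20 nM TRiC in Tris pH 7.4/KCl/MgCl2/DTT buffer.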
# FUS yeast rescue: qHTS for Suppressors of FUS Proteinopathy: Primary screen using FUS-linked yeast assay; Potency, µM (doses to about 76.6 µM), actives largely listed as activators; hit rate 0.24% among 390,000; S. cerevisiae FUS-expressing, growth rescue, OD600, 24 h; AID 1347120, 2019;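 further: potency means the concentration at half of the fitted maximal effect; plate controls were DMSO vehicle for no effect and reference control for full effect; nearly all actives have a fitted effect of over 55% in size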
#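 Absorbance at 600 nm, taken 24hr after compound addition, measured rescue of FUS-yeast growth at 30C. Induction used 2% galactose with seeding at OD 0.005. Controls: CP55940 from 92uM final, DMSO only.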
# An asterisk follows results filed as active; i = inactive; ? = inconclusive; . = no result shown; [ ] = remark or other dose. In the library only some 2.3% were active in any assay of this set; here they are far more common. Unless noted, the call rests on the fitted dose curve; in most records, active means well fitted curve in the direction sought with a large enough effect; inconclusive means small, poorly fitted or top-dose-only effect, or another doubt; inactive means no such curve, though single readings can be large; an effect the other way counts as inactive or inconclusive.
SMILES,Abeta yeast res,TDP43 rescue,Mm-Cpn inhibitor,aSyn rescue,CCT chaperon mod,FUS yeast rescue
CCN(C(=O)Cn1c(=O)n(-c2ccccc2)c(=O)c2ccc(C(=O)NCc3ccc4c(c3)OCO4)cc21)c1cccc(C)c1,i,7%,.,.,.,35µM*
CC(C)(C)OC(=O)N1CCC(N[C@@H](Cc2c[nH]c3ccccc23)C(=O)NCC(c2ccccc2)c2ccccc2)(C(=O)NC2CCCCC2)CC1,.,.,.,.,.,10µM*
COc1ccc(Nc2oc(-c3cccs3)nc2C#N)cc1,i,21%,-8%,9%,-37*,i
CCCCN1CCc2c([nH]c3ccccc23)C1=O,i,22%,-6%,8%,-3,i
O=C(Nc1nc2c(s1)CCCC2)c1ccc2ncsc2c1,i,13µM*,-7%,-35%,-6,i
Nc1nc(Cl)nc2c1ncn2C1CCC(CO)O1 (stereo not given),i,17%,.,1%,2,i
Nc1[nH]c(C(=O)c2ccccc2)c(-c2ccc(O)cc2)c1C(=O)NCCc1c[nH]c2ccccc12,.,.,.,.,.,i
O=S1(=O)C=C(Sc2nc3ccccc3s2)c2ccccc21,i,2.2µM*,-12%,13%,0,i
Clc1ncc(C#Cc2ccccc2)c2ncncc12,.,.,.,-73%,.,.
CCC(C)c1ccc(NC(=S)N2CCN(C(=O)C3CCCO3)CC2)cc1 (stereo not given),i,?,1%,1%,-74*,.
O=C(NCc1cccc2ccccc12)c1cccs1,i,13µM*,1%,3%,2,i
Cc1cc2cc(C(c3nnnn3Cc3ccco3)N3CCc4ccccc4C3)c(=O)[nH]c2cc1C (stereo not given),i,-17%,-11%,3%,-3,14µM*
Nn1c(SCC(=O)Nc2cccc3ccccc23)nnc1-c1cc(-c2ccccc2)n[nH]1,.,.,.,.,.,i
O=C(COCc1cc(-c2ccc3c(c2)OCO3)on1)NCc1ccccc1Cl,i,28µM*,.,.,.,i
COc1ccccc1N(CC(O)COc1c(C)cc(C)cc1C)S(=O)(=O)c1ccccc1 (stereo not given),i,18µM*,1%,24%,-1,.
CN(C)Cc1c(C(C)(C)O)[nH]c2ccc(C(F)(F)F)cc12,i,19%,1%,-2%,-1,i
COc1cccc(-c2cn3c(n2)sc2cc(C(=O)NCc4ccccc4F)ccc23)c1,i,?,.,.,.,i
S=c1[nH]c2ccccc2n1Cc1ccccc1,11µM*,?,-3%,11%,-5,i
COc1cccc(CNC(=S)Nc2cccc(Cl)c2C)c1,?,18µM*,1%,1%,3,i
Cc1ccccc1NC(=O)OC1CC2CC1[C@H]1CCCCN1[C@H]2Cc1ccccc1 (stereo not given in full),.,.,.,.,.,i
NC(=O)c1ccc(Br)c(S(=O)(=O)N2CCCCC2)c1,i,-5%,-2%,1%,0,i
CC(C)(C)C1=NN=C2c3ccccc3C(=O)C21 (stereo not given),i,16µM*,2%,-15%,0,i
CCOc1ccc(-n2c(COc3ccc(Cl)cc3)nnc2SCC(=O)Nc2ccc(OCc3ccccc3)cc2)cc1,.,.,.,.,.,i
CC(=O)c1ccc(NC(=O)N2CCN(c3cccc(Cl)c3)CC2)cc1,i,13µM*,-3%,3%,-3,i
COc1ccc2c(c1)CN1CN(CC(C)C)S(=O)(=O)CC21 (stereo not given),.,.,.,.,.,i
SMILES,Abeta yeast res,TDP43 rescue,Mm-Cpn inhibitor,aSyn rescue,CCT chaperon mod,FUS yeast rescue
O=C(c1cccc(Cl)c1)N1c2ncnn2C2(CCCCC2)[C@@H]2CCCC[C@@H]21,i,13µM*,.,.,.,i
CCOc1ccc(N(CC(=O)Nc2c(C)n(C)n(-c3ccccc3)c2=O)S(=O)(=O)c2cccs2)cc1,.,.,.,.,.,i
COc1cc(OC)cc(C(=O)O/N=C(\N)c2cccc(C)c2)c1,i,?,0%,-49%,0,i
Cc1nc(-c2ccccc2)sc1C(=O)Nc1ccccc1F,i,13µM*,0%,0%,1,i
COc1cc(NC(=O)CCC(=O)O)nc(OC)n1,i,-6%,-2%,1%,-1,i
COC(=O)[C@]12CCCCC=C1N(CCc1ccc(OC)c(OC)c1)C(=O)[C@H](CC(=O)NCc1ccccc1)C2,i,0%,.,1%,.,?
O=C(c1ccc2nccnc2c1)N1CCN(c2cccc(C(F)(F)F)c2)CC1,i,0%,-2%,1%,-2,i
COc1ccc(-n2nc([N+](=O)[O-])c(=NCCc3cccc(C)c3)n2O)cc1,i,13µM*,-4%,5%,-6,i
CC(=O)Nc1ccc(S(=O)(=O)N(CC(=O)O)Cc2ccccc2)cc1,i,2%,.,2%,-1,i
Cc1ccccc1CSCc1ccc(C(=O)NCCc2ccccc2)o1,i,35µM*,.,22%,.,i
COc1cc(N(C)C)c(OC)cc1/C=C1\C=Cc2ccccc21,.,.,.,-8%,.,.
CCCCOc1ccc(C2C(=O)N(C3CCCCC3)CC(=O)N2CC2CCCO2)cc1 (stereo not given),i,2%,-2%,6%,0,8.9µM*
CCOC(=O)c1c(C2COc3ccccc3O2)csc1N (stereo not given),i,?,1%,-1%,-41*,i
Cc1c(C(=O)OCCOc2ccccc2)[nH]c2c1C(=O)CCC2,?,22µM*,0%,-6%,0,i
COC(=O)[C@]1(Cc2ccccc2)N[C@H](c2ccc(-c3cccc(Cl)c3)cc2)[C@@H]2C(=O)N(C)C(=O)[C@@H]21,i,8%,-5%,27%,0,14µM*
CC(=O)OCCCN1CCC2(CCCCC2)C1=O,.,.,.,.,.,i
CN[C@H]1C[C@H]2c3[nH]c4c(-c5cccc(C)c5)cccc4c3CCN2C[C@H]1[C@H](C)O,.,.,.,.,.,i
Cn1c(SCc2ccc(C#N)cc2Cl)nc2ccccc21,i,-5%,-3%,0%,-36*,i
CN1CCc2c(sc3c2C(=O)NC(c2ccco2)N3)C1 (stereo not given),i,26%,-2%,1%,-1,i
COC(=O)c1ccc(C2Nc3c(C)cccc3-c3cc(C)nn32)cc1 (stereo not given),i,13µM*,.,.,.,?
COc1ccc([C@H](C#Cc2ccccc2)CC(=O)O)cc1OC1CCCC1,.,.,.,.,.,i
CC(c1ccco1)N(C(=O)c1cccc(S(=O)(=O)N(C)C)c1)c1ccccn1 (stereo not given),i,7%,2%,0%,-51*,i
OC(c1cccc(Cl)c1)c1nc(-c2ccccc2)cs1 (stereo not given),i,14µM*,.,?,1,i
